Test results: PubChem BioAssay AID1981 (Southern Research Specialized Biocontainment Screening …, 2009)
Among all 2,200 compounds or so, about 480 (22%) were called active. No rule for the calls is given here. The list is a sample of the results. Results with a measured potency or affinity are listed apart.

experiment: S. Typhimurium GFP fluorescence dose response in modified counterscreen for PhoP regulon inhibitor project (AID 1981); conditions: 4 h; series mostly up to 150 µM; inhibition: at the top concentration;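 also: 0% = induced DMSO wells and 100% = uninduced wells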

| Structure (SMILES) | inhibition |
| --- | --- |
| c1ccc2c(c1)ncn2CCCCOc1ccc2c(c1)CCC2 | 5.38% (inactive) |
| Cc1ncoc1C(=O)Nc1cccc(Cl)c1 | -2.48% (inactive) |
| CC1N(C)c2cc(NC(=O)c3ccco3)ccc2C1(C)C (centres undefined) | 7.13% (inactive) |
| CSc1cccc(NC(=O)c2ccco2)c1 | 0.75% (inactive) |
| O=C(Nc1ccc2c(c1)oc1ccccc12)N1CCOCC1 | -1.29% (inactive) |
| O=C(NCC(=O)N(c1cccnc1)C(C(=O)NCc1ccco1)c1ccccc1)c1ccco1 (centres undefined) | 3.62% (inactive) |
| CC(=O)c1c(C)n([O-])c2cc(F)c(F)cc2[n+]1=O | 3.8% (inactive) |
| Cc1c(C(=O)Nc2cccc(Cl)c2)c2ccccn2c1CCc1ccncc1 | 0.01% (inactive) |
| CCOc1ccc(-c2nnc(SCc3nnc(-c4ccccc4)o3)n2-c2ccccc2F)cc1 | -12.2% (inactive) |
| CCC(CC)NC(=O)COC(=O)c1ccc(OCC(=O)Nc2ccccc2OC)c(OC)c1 | 7.06% (inactive) |
| Cc1nn(-c2ccccc2)c(C)c1C(=O)OC/C(O)=C(\C#N)c1nc2ccccc2[nH]1 | 2.85% (inactive) |
| COC(=O)c1sc2nc(CSc3nc4ccc(C)cc4[nH]3)[nH]c(=O)c2c1C | -22.2% (inactive) |
| CCOCC(=O)Nc1ccc(F)c(F)c1 | -1.81% (inactive) |
| Nc1nc(N)nc(-c2ccccc2)n1 | 0.22% (inactive) |
| CC(C)(C)c1ccc(NC(=O)COC(=O)c2ccc([N+](=O)[O-])s2)cc1 | -1.36% (inactive) |
| N/C(=N/OC(=O)c1ccccc1Cl)c1ncc([N+](=O)[O-])s1 | 7.99% (inactive) |
| O=C(Nc1cccc(Cl)c1)Nc1ccc2c(c1)OCO2 | 17.6% (inactive) |
| O=C(NCCCc1ccccc1)Nc1cccc(Cl)c1 | 11.9% (inactive) |
| CCOC(=O)Nc1ccc(C)cc1C | -8.78% (inactive) |
| CCOC(=O)c1sc(-c2ccc(C(F)(F)F)cc2)nc1O | 0.14% (inactive) |
| O=C(NNc1c2ccccc2nc2ccccc12)c1ccccc1O | 6.64% (inactive) |
| CC(C)c1ccc(NC(=O)N(CCc2nc3ccccc3[nH]2)C2CCCC2)cc1 | -4.79% (inactive) |
| Cc1ccc(CNC(=O)Nc2cccs2)cc1 | 0.25% (inactive) |
| CCCc1cc(C(=O)NNC(=S)NC(C)c2ccccc2)cs1 (centres undefined) | -11.8% (inactive) |
| Cc1noc(C)c1CSc1nc2ccccc2nc1NS(=O)(=O)c1ccc(Cl)cc1 | 11% (inactive) |

| Structure (SMILES) | inhibition |
| --- | --- |
| COc1ccc(C(=O)NC(=S)NCc2ccc(-c3nc4ccccc4o3)cc2)cc1OC | -4.99% (inactive) |
| O=C(O)CC(NC(=S)NCc1ccccc1)C(=O)O (centres undefined) | -4.62% (inactive) |
| Cc1cc(Nc2ccc(Cl)cc2)nc(N)n1 | 20.8% (inactive) |
| O=S(=O)(c1ccc(NC(=S)Nc2ccc3c(c2)OCO3)cc1)N1CCOCC1 | -16.1% (inactive) |
| CC(C(=O)NC1CCS(=O)(=O)C1)N1C(=O)/C(=C/c2ccc(Cl)cc2)SC1=S (centres undefined) | -14.2% (inactive) |
| O=S1(=O)C=CC(Nc2cccc(Cl)c2)C1 (centres undefined) | -0.09% (inactive) |
| CC1=C(C(=O)OCC2CCCO2)C(c2cccc(C(F)(F)F)c2)C2=C(CC(c3ccco3)CC2=O)N1 (centres undefined) | -9.9% (inactive) |
| CN(CCNS(=O)(=O)c1ccc2c(c1)oc(=O)n2C)Cc1ccccc1 | -17.6% (inactive) |
| COc1ccc(-c2cnn3c(N)c(S(=O)(=O)C(C)(C)C)cnc23)cc1 | 6.45% (inactive) |
| C/C(=C\C(=O)c1cccnc1)Nc1ccc(O)cc1 | -26.2% (inactive) |
| O=C(N/N=C/c1ccc(Cl)cc1Cl)c1cccc(F)c1 | -13.2% (inactive) |
| O=C(N/N=C/C1CC=CCC1)c1ccc(Cl)cc1O (centres undefined) | 33.9% (inactive) |
| N/C(=N\OC(=O)COc1ccc(Cl)cc1)c1cccnc1 | 4.11% (inactive) |
| CC(=O)Nc1ccc(OC(=O)c2cccnc2)cc1 | -26.3% (inactive) |
| O=C(N/N=C/C1C(c2ccccc2)C1(Cl)Cl)c1cccc(Cl)c1 (centres undefined) | 14.5% (inactive) |
| N/C(=N\OC(=O)Cc1ccc(Cl)cc1)c1cccnc1 | 16.3% (inactive) |
| N#CC(CC(=O)c1ccc(F)cc1)c1ccc2c(c1)OCO2 (centres undefined) | -2.1% (inactive) |
| C/C(=N\NC(=S)Nc1ccc(F)cc1)c1ccc2c(c1)OCCO2 | -25.7% (inactive) |
| C(=N\c1nc2ccccc2n1CCN1CCCCC1)/c1cccs1 | 2.07% (inactive) |
| Cc1cccc(C(=O)Nc2nnc(Cc3c[nH]c4ccccc34)s2)c1 | 17.4% (inactive) |
| CC1CN(C(=O)CCc2ccccc2)C(C)CN1C(=O)CCc1ccccc1 (centres undefined) | -14.4% (inactive) |
| Cc1cccc(OCCSCc2nc3ccccc3[nH]2)c1 | -3.83% (inactive) |
| Cc1ccc(Cn2cnc3ccccc32)cc1 | -14.9% (inactive) |
| Cc1ccc(-c2nnc(SCC(=O)N3CCCc4ccccc43)n2N)cc1 | -4.51% (inactive) |
| Clc1ccc(-c2cnc3n2CCC3)cc1 | 20.7% (inactive) |

| Structure (SMILES) | inhibition |
| --- | --- |
| O=[N+]([O-])c1ccc(N2CCN(CCOc3nonc3-c3ccccc3)CC2)c(Cl)c1 | -17.7% (inactive) |
| Cc1occc1C(=O)n1cnc2ccccc21 | -9.62% (inactive) |
| Nc1c(-c2ccccc2Cl)cnn1-c1cccc([N+](=O)[O-])c1 | -11.9% (inactive) |
| C=C(C)C1Cc2cc3ccc(=O)oc3cc2O1 (centres undefined) | -12.2% (inactive) |
| CCOC(=O)C1=C(C)N(CCO)C(=O)NC1c1cccc(O)c1 (centres undefined) | -4.28% (inactive) |
| O=c1c2ccccc2nnn1Cc1ccccn1 | -6.94% (inactive) |
| Cc1cc(C)c(C#N)c(SCC(O)CS(=O)(=O)Cc2ccccc2)n1 (centres undefined) | -3.65% (inactive) |
| C/C(=N\NC(=O)C1CC1c1ccccc1)c1cccc([N+](=O)[O-])c1 (centres undefined) | 3.97% (inactive) |
| Cc1cc(C(=O)N/N=C/c2cc(Br)cc(Br)c2OC(=O)c2ccccc2)n[nH]1 | -12.9% (inactive) |
| Nc1nnc(CC(=O)N/N=C\c2cc([N+](=O)[O-])ccc2O)s1 | 11.5% (inactive) |
| Cc1ccc(N=Nc2ccc(O)c(/C=N\NC(=O)c3ccc(N)cc3)c2)cc1C | 4.29% (inactive) |
| Cc1cc(/C=N/NC(=O)c2cccc([N+](=O)[O-])c2)c(C)n1-c1ccc(Cl)cc1Cl | 11% (inactive) |
| Cc1ccc2cccc(Oc3ncnc4scc(-c5ccccc5)c34)c2n1 | -10.1% (inactive) |
| CN(C)c1ccnc(-n2cccc2/C=N/OCc2ccccc2)c1C#N | -15.6% (inactive) |
| COc1ccc(OC)c(NC(=O)c2cc3c(Cl)nc4ccccc4c3s2)c1 | 0.23% (inactive) |
| Cc1ccc(C)c(C(=O)NCc2ccncc2)c1 | -9.64% (inactive) |
| COc1ccc(CN=C2Nc3ccccc3CS2)cc1 | 1.48% (inactive) |
| O=c1c2cc(Br)ccc2nc(-c2ccccc2)n1O | 21.9% (inactive) |
| CN1CCCC(OC(=O)c2ccc(Cl)cc2)C1 (centres undefined) | 5.48% (inactive) |
| NC(=S)c1cc2ccc(O)cc2oc1=O | 18.9% (inactive) |
| OCCCNc1nc(-c2ccc(Cl)cc2)nnc1-c1ccc(Br)cc1 | -7.67% (inactive) |
| CCn1c(CNC(=O)COc2ccc(C(C)C)cc2)nnc1SCC(=O)Nc1ccccc1 | -1.91% (inactive) |
| FC(F)(F)c1cc(C(F)(F)F)c2ccc(Oc3ccccc3)nc2n1 | 1.91% (inactive) |
| Cc1cc(C)c2c(c1)NC(=O)C2(O)CC(=O)c1cccs1 (centres undefined) | 7% (inactive) |
